Results reported in PubChem BioAssay (NCI).
Values joined by “and” are separate entries in the source; they are usually repeats but may differ in a detail not shown here. Equal values may be shown once. Compounds without any hit were thinned out: in the full panel of roughly 83,000, 20% have a hit.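 Single-concentration screen, 48 h exposure, 96-well plates. Endpoint: percent growth. Below 10 = active.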 Active and inactive are the calls of the source.

Columns and labels:
Experiment in all cases: NCI-60 one-dose screen, 48 h (100 = growth as untreated, 0 = no growth, -100 = all killed)
Conditions in all cases: 10 µM unless noted
SK-MEL-2 melanoma = test system: SK-MEL-2 melanoma
EKVX NSCLC = test system: EKVX NSCLC
SN12C renal = test system: SN12C renal
UO-31 renal = test system: UO-31 renal
TK-10 renal = test system: TK-10 renal
ACHN renal = test system: ACHN renal
CAKI-1 renal = test system: CAKI-1 renal
A498 renal = test system: A498 renal
CCRF-CEM leukemia = test system: CCRF-CEM leukemia
MOLT-4 leukemia = test system: MOLT-4 leukemia
SR leukemia = test system: SR leukemia
OVCAR-8 ovarian = test system: OVCAR-8 ovarian
OVCAR-5 ovarian = test system: OVCAR-5 ovarian
OVCAR-4 ovarian = test system: OVCAR-4 ovarian
SK-OV-3 ovarian = test system: SK-OV-3 ovarian
IGROV1 ovarian = test system: IGROV1 ovarian
OVCAR-3 ovarian = test system: OVCAR-3 ovarian
HS 578T breast = test system: HS 578T breast
NCI/ADR-RES ovarian = test system: NCI/ADR-RES ovarian
RPMI-8226 leukemia = test system: RPMI-8226 leukemia

Compound	growth (SK-MEL-2 melanoma)	growth (EKVX NSCLC)	growth (SN12C renal)	growth (UO-31 renal)	growth (TK-10 renal)	growth (ACHN renal)	growth (CAKI-1 renal)	growth (A498 renal)	growth (CCRF-CEM leukemia)	growth (MOLT-4 leukemia)	growth (SR leukemia)	growth (OVCAR-8 ovarian)	growth (OVCAR-5 ovarian)	growth (OVCAR-4 ovarian)	growth (SK-OV-3 ovarian)	growth (IGROV1 ovarian)	growth (OVCAR-3 ovarian)	growth (HS 578T breast)	growth (NCI/ADR-RES ovarian)	growth (RPMI-8226 leukemia)
CC[C@H](C)[C@H](NC(=O)[C@H](CCCCN)NC(=O)[C@H](CCCCN)NC(=O)[C@@H](NC(=O)[C@@H](NC(=O)[C@@H](N)Cc1cnc[nH]1)[C@@H](C)CC)[C@@H](C)CC)C(=O)N[C@@H](CCCNC(=N)N)C(=O)N[C@H](C(=O)N[C@@H](Cc1c[nH]c2ccccc12)C(=O)N[C@@H](Cc1ccc(O)cc1)C(=O)N[C@@H](CCCNC(=N)N)C(=O)N[C@@H](CCCCN)C(=O)N[C@@H](C)C(=O)N[C@@H](Cc1c[nH]c2ccccc12)C(=O)N[C@@H](Cc1cnc[nH]1)C(=O)N[C@H](C(=O)N[C@@H](CC(C)C)C(=O)NCC(=O)N[C@@H](CCCCN)C(=O)N[C@H](C(N)=O)C(C)C)C(C)C)[C@@H](C)O	12.7% (inactive)	-26.4% (active)	12.1% (inactive)	81.9% (inactive)	-16.8% (active)	70.8% (inactive)	17.5% (inactive)	66.2% (inactive)	76.2% (inactive)	56.7% (inactive)	71.9% (inactive)	33.7% (inactive)	48.4% (inactive)	77.9% (inactive)	35% (inactive)	39.2% (inactive)	44.9% (inactive)	11.6% (inactive)	34.8% (inactive)	
CN1Cn2c(ccc2C(F)(F)F)C(=O)CS1(=O)=O	105% (inactive)	99.2% (inactive)	104% (inactive)	82.9% (inactive)	103% (inactive)	99.4% (inactive)	94.1% (inactive)	96.1% (inactive)	105% (inactive)	101% (inactive)	109% (inactive)		96% (inactive)	97.4% (inactive)	106% (inactive)	104% (inactive)	112% (inactive)	106% (inactive)	103% (inactive)	109% (inactive)
Cc1ccc(Cl)cc1N1CCN(C(=O)[C@@H]2C[C@@H]2c2ccc(F)cc2)CC1	91.7% (inactive)	88.3% (inactive)	98.9% (inactive)	70.9% (inactive)	100% (inactive)	93% (inactive)	69.1% (inactive)	87.2% (inactive)	91.5% (inactive)	78.5% (inactive)	80.4% (inactive)		94.4% (inactive)	85.9% (inactive)	90.3% (inactive)	71.1% (inactive)	95.3% (inactive)	90.9% (inactive)	89.7% (inactive)	62.9% (inactive)
COc1cc2nc3cc([N+](=O)[O-])ccc3c(NCCNCC(C)(C)O)c2cc1OC	-45.5% (active)	7.08% (active)	-17.1% (active)	27.7% (inactive)	9.89% (active)	6.39% (active)	16.1% (inactive)	-48.8% (active)	0.0876% (active)	5.85% (active)	-12.2% (active)		8.33% (active)	-31.8% (active)	17.8% (inactive)	-15.9% (active)	-31.2% (active)	-2.1% (active)	55% (inactive)	-8.62% (active)
NCCOCCOc1ccccc1	101% (inactive)	106% (inactive)	103% (inactive)	86.8% (inactive)	90.9% (inactive)	106% (inactive)	88.3% (inactive)	97.3% (inactive)	91.9% (inactive)	101% (inactive)	101% (inactive)		104% (inactive)	98% (inactive)	112% (inactive)	103% (inactive)	106% (inactive)	115% (inactive)	102% (inactive)	88.7% (inactive)
CC[C@]1(O)CC2CN(CCc3c([nH]c4ccccc34)C(C(=O)OC)(c3cc4c(cc3OC)N(C=O)[C@H]3[C@@](O)(C(=O)OC)[C@H](OC(C)=O)[C@]5(CC)[C@@H]6C[C@@H]6CN6CC[C@]43[C@@H]65)C2)C1 (stereo partly specified)	11.6% (inactive)	43.4% (inactive)	30.1% (inactive)	31.1% (inactive)	50% (inactive)	30.9% (inactive)	32.1% (inactive)	-20% (active)	13.6% (inactive)	13.1% (inactive)	12.7% (inactive)		29.6% (inactive)	45.5% (inactive)	-17.7% (active)	8.34% (active)	-53.6% (active)	-2.32% (active)	-6.57% (active)	23.4% (inactive)
COCCn1cc(-c2nc(-c3cn(CCOC)c4ncccc34)cs2)c2ccccc21	59.9% (inactive)	27.9% (inactive)	107% (inactive)	98.6% (inactive)	33.3% (inactive)	91.6% (inactive)	94.6% (inactive)	123% (inactive)	128% (inactive)	122% (inactive)	102% (inactive)	97.7% (inactive)	46% (inactive)	23.1% (inactive)	63.3% (inactive)	36.7% (inactive)	17.2% (inactive)	86.7% (inactive)	95.2% (inactive)	
C#CCOCC1CN(C)C(=O)O1 (stereo unspecified)	116% (inactive)	115% (inactive)	103% (inactive)	97.1% (inactive)	110% (inactive)	105% (inactive)	104% (inactive)	107% (inactive)	98.9% (inactive)	89.6% (inactive)	69.7% (inactive)	94.1% (inactive)	126% (inactive)	116% (inactive)	133% (inactive)	108% (inactive)	109% (inactive)	109% (inactive)	109% (inactive)	
COc1cc(CO)cc2cc3ccccc3nc12	111% (inactive)	102% (inactive)	101% (inactive)	81.7% (inactive)	118% (inactive)	105% (inactive)	93.6% (inactive)	-22.1% (active)	99.1% (inactive)	99.4% (inactive)	96% (inactive)	101% (inactive)	106% (inactive)	107% (inactive)	109% (inactive)	106% (inactive)	110% (inactive)	108% (inactive)	111% (inactive)	
Nc1nc(N)c2c(n1)NC(c1cccc(Nc3ccnc4cc(C(F)(F)F)ccc34)c1)CC(c1ccc(F)cc1)=N2 (stereo unspecified)	37.3% (inactive)	47% (inactive)	59.8% (inactive)	53.7% (inactive)	91.8% (inactive)	75.5% (inactive)	47.1% (inactive)	78.1% (inactive)	25% (inactive)	2.74% (active)	-7.72% (active)	63.1% (inactive)	108% (inactive)	57.9% (inactive)	63.1% (inactive)	50.5% (inactive)	26.4% (inactive)	42.1% (inactive)	70.7% (inactive)	
Cc1ccc(NC(=O)c2ccc(CN3CCN(C)CC3)cc2)cc1Nc1nccc(-c2cccnc2)n1		84.3% (inactive) and 90.9% (inactive)	94% (inactive) and 83.7% (inactive)	92.4% (inactive) and 77.6% (inactive)	110% (inactive) and 74.9% (inactive)	101% (inactive) and 82.7% (inactive)	100% (inactive) and 102% (inactive)	86.3% (inactive) and 82.5% (inactive)	93.4% (inactive) and 49.7% (inactive)	82% (inactive) and 45.1% (inactive)	85.4% (inactive) and -22.5% (active)	91.6% (inactive) and 67.7% (inactive)	123% (inactive) and 97.5% (inactive)	100% (inactive) and 93.1% (inactive)	106% (inactive) and 107% (inactive)	119% (inactive) and 98.3% (inactive)	110% (inactive) and 84% (inactive)	90.1% (inactive)	101% (inactive) and 91.4% (inactive)	87.4% (inactive) and 38.3% (inactive)
O=C(Nc1ccc(F)cc1)c1cc2cc(Nc3nc(-c4ccccc4)nc4ccccc34)ccc2oc1=O	104% (inactive)	108% (inactive)	104% (inactive)	83.4% (inactive)	97.3% (inactive)	105% (inactive)	101% (inactive)	102% (inactive)	106% (inactive)	92.9% (inactive)	86.6% (inactive)	100% (inactive)	106% (inactive)	111% (inactive)	98.2% (inactive)	101% (inactive)	105% (inactive)	103% (inactive)	95.5% (inactive)	
COc1cc2c(cc1OCCCOC1=C=C=C(c3ccc4c(c3)c3cc(-c5ccc(OCCCOc6cc7c(cc6OC)C(=O)N6CCC[C@H]6C=N7)cc5)ccc3n4S(=O)(=O)c3ccc(C)cc3)C=C1)N=C[C@@H]1CCCN1C2=O	-20.6% (active)	94.5% (inactive)	-17.2% (active)	39.1% (inactive)	221% (inactive)	7.74% (active)	-19.8% (active)	76.9% (inactive)	40.3% (inactive)	-11.6% (active)	-74% (active)	23.9% (inactive)		58.2% (inactive)	93.7% (inactive)	14% (inactive)	0.652% (active)	2.22% (active)	94% (inactive)	
